Reference: PubChem BioAssay (Tox21)
Calls of active or inactive are those of the source. A call without a number means that no potency is given here. Calls come from the whole dose curve.

What follows are compounds tested against Acetylcholinesterase (Homo sapiens) (UniProt P22303) (assay: Acetylcholinesterase (AChE) small molecule antagonists: enzyme-based qHTS assay (AID 1347397; note: nearly all actives have a fitted effect of over 55% in size)). Conditions: Potency: AChE enzyme activity inhibition; outcome: AChE enzyme activity inhibition; series mostly up to 115 µM.
Excerpt: National Center for Advancing Translational Sciences [NCATS]
Division of Preclinical Innovation [DPI]
U.S. Environmental Protection Agency [EPA]
National Institutes of Environmental Health Sciences [NIEHS]
National Toxicology Program [NTP]
U.S. Food and Drug Administration [FDA]
Acetylcholinesterase (AChE) is the primary cholinesterase in the body that hydrolyzes a key neurotransmitter, acetylcholine. Inhibition of AChE activity can lead to neurotoxicity. The known inhibitors include organophosphorous pesticides (OP), chemical warfare agents, drugs, and various phytochemicals.
An enzyme-based assay with the recombinant human AChE and Amplite Colormetric acetylcholinesterase assay kit (AAT Bioquest, Sunnyvale, CA) was used to evaluate the chemicals in the Tox21 10K library that inhibit AChE activity. The assay uses 5, 5-dithiobis-(2-nitrobenzoic acid) (DTNB) to quantify the thiocholine produced from the hydrolysis of acetylthiocholine by AChE.
Tox21 Assay Protocol Summary:
For the enzyme-based AChE assay, recombinant human AChE (50 mU/mL) in 4 uL/well was dispensed into black, clear-bottom 1536-well plates using a Multidrop Combi dispenser (Thermo Scientific, MA). Then, 23 nL of compound or DMSO (vehicle control) was transferred into the assay plates by a Pintool Station (Wako Automation, CA). The plates were incubated for 30 min at room temperature, followed by the addition of 4 uL of colorimetric detection cocktail solution (DTNB, acetylthiocholine) into each well using a Flying Reagent Dispenser (Beckman Coulter, CA) and then 10 min incubation at room temperature.

Chain of Acetylcholinesterase (Homo sapiens) (P22303 whole entry, looked up): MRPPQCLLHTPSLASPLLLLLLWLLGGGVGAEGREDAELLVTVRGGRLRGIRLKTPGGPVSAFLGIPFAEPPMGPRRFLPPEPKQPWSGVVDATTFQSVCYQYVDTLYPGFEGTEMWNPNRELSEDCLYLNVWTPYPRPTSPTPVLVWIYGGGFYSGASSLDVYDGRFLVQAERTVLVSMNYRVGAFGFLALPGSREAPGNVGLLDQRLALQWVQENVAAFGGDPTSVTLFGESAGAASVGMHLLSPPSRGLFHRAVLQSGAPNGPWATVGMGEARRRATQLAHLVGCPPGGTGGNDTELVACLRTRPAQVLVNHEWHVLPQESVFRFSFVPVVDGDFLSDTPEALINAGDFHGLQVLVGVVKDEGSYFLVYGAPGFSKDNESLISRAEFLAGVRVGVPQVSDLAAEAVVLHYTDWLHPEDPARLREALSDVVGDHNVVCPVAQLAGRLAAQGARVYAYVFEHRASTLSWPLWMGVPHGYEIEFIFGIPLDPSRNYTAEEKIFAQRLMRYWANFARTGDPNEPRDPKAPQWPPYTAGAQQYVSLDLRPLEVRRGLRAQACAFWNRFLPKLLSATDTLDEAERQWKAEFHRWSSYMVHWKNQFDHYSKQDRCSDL

SMILES | Potency | activity change, negative = inhibition
Cc1cc(S(=O)(=O)O)ccc1N=Nc1c(O)ccc2ccccc12 | inactive | 
CCCCc1ccc(N)cc1 | inactive | 
COc1cc(N)ccc1C | inactive | 
CCCCC(=O)O[C@]1(C(=O)CO)[C@H](C)C[C@H]2[C@@H]3CCC4=CC(=O)C=C[C@]4(C)[C@@]3(F)[C@@H](O)C[C@@]21C | inactive | 
CC(C)(C)C1(CCc2ccc(Cl)cc2)CO1 (stereo not given) | inactive | 
CC(C)(C)CC(C)(C)c1ccc(OCCO)cc1 | inactive | 
CCCC(c1cc(C(C)(C)C)c(O)cc1C)c1cc(C(C)(C)C)c(O)cc1C | inactive | 
O=C(O)CCCCCCCCCCCBr | inactive | 
Cc1ccc(O)c(O)c1 | inactive | 
CCCCCCCCCCCCCCC[C@H](O)[C@@H](N)CO | inactive | 
CSc1ccc2c(c1)C(N1CCN(C)CC1)Cc1ccccc1S2 (stereo not given) | inactive | 
COc1ccccc1NC(=O)c1cc2ccccc2cc1O | inactive | 
Nc1ccc2c(S(=O)(=O)O)cccc2c1S(=O)(=O)O | inactive | 
Cc1ccc(OC(=O)c2ccccc2O)cc1 | inactive | 
OC(C#CCN1CCCC1)(c1ccccc1)c1ccccc1 | inactive | 
Cc1ccc(NC(=O)c2ccc(CN3CCN(C)CC3)cc2)cc1Nc1nccc(-c2cccnc2)n1 | inactive | 
O=C(O)c1cc(-c2ccc(F)cc2F)ccc1O | inactive | 
CO[C@H]1C=CO[C@@]2(C)Oc3c(C)c(O)c4c(O)c(cc(O)c4c3C2=O)NC(=O)/C(C)=C\C=C/[C@H](C)[C@H](O)[C@@H](C)[C@@H](O)[C@@H](C)[C@H](OC(C)=O)[C@@H]1C | inactive | 
OC1(c2ccccc2)CCNCC1 | inactive | 
CC(C)(O)C(=O)O | inactive | 

SMILES | Potency | activity change, negative = inhibition
CCOc1ccccc1N | inactive | 
OCCC(O)CO (stereo not given) | inactive | 
O=C(CCN1CCN2CCCC2C1)N1c2ccccc2Sc2ccc(Cl)cc21 (stereo not given) |  | 0.831% [at 23.6 µM] (inactive)
CCCCC1C(=O)N(c2ccccc2)N(c2ccc(O)cc2)C1=O (stereo not given) | inactive | 
CC(=O)OC1C2(C)CCC(C2)C1(C)C (stereo not given) | inactive | 
C=C(C)C1CC=C(C)C(O)C1 (stereo not given) | inactive | 
CC(=O)OCC(=O)Nc1cc(C#N)cc(NC(=O)COC(C)=O)c1Cl | inactive | 
COc1cc(OC)nc(NC(=O)NS(=O)(=O)Nc2ccccc2C(=O)N(C)C)n1 | inactive | 
O=c1[nH]c(=O)n([C@H]2C[C@H](O)[C@@H](CO)O2)cc1I | inactive | 
O=C1OC(=O)c2cc(Oc3ccc4c(c3)C(=O)OC4=O)ccc21 | inactive | 
O=C(O)Cc1ccc(CCNS(=O)(=O)c2ccc(Cl)cc2)cc1 | inactive | 
CCc1cccc(C)c1 | inactive | 
CN(CCOc1ccc(NS(C)(=O)=O)cc1)CCc1ccc(NS(C)(=O)=O)cc1 | inactive | 
COc1ccc(CCC(=O)c2c(O)cc(O[C@@H]3O[C@H](CO)[C@@H](O)[C@H](O)[C@H]3O[C@@H]3O[C@@H](C)[C@H](O)[C@@H](O)[C@H]3O)cc2O)cc1O | inactive | 
C[C@@H]1C[C@H]2[C@@H]3CCC4=CC(=O)C=C[C@]4(C)[C@@]3(Cl)[C@@H](O)C[C@]2(C)[C@@]1(OC(=O)c1ccco1)C(=O)CCl | inactive | 
O=C(Cl)c1cc(C(=O)Cl)cc(C(=O)Cl)c1 | inactive | 
CCCCCCC1(C)CCC(=O)O1 (stereo not given) | inactive | 
CCCn1cc[n+](C)c1C | inactive | 
Cc1cccc(N(C)C)c1 | inactive | 
CC1CC(=O)NN=C1c1ccc(NCC(C)(C)NCC(O)COc2cc(Cl)ccc2C#N)cc1 (stereo not given) | inactive | 
